PubChem BioAssay (NCATS)
Inconclusive results are not listed. The source made the active and inactive calls. Calls follow the shape of the dose curve; as a rule, active = well fitted inhibition curve with a large enough effect; inconclusive = small, poorly fitted or top-dose-only effect; inactive = flat fitted curve, though single readings scatter.

Tests used:
Experiment in all cases: qHTS profiling for inhibitors of Plasmodium falciparum proliferation (AID 504749); also: nearly all actives have a fitted effect of over 60% in size
3D7 = conditions: P. falciparum in erythrocytes, SYBR Green DNA, 72 h; series mostly up to 12.8 µM
Procedure, shortened: (§1)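 Parasite proliferation within erythrocytes, 72 h exposure. Endpoint: SYBR Green I fluorescence after overnight lysis at room temperature. Controls: 0.29 uM artemisinin, DMSO.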

AA1029 = conditions: P. falciparum in erythrocytes, SYBR Green DNA, 72 h; series mostly up to 12.8 µM
Procedure, shortened: as §1

C2A = conditions: P. falciparum in erythrocytes, SYBR Green DNA, 72 h; series mostly up to 12.8 µM
Procedure, shortened: as §1

CP215 = conditions: P. falciparum in erythrocytes, SYBR Green DNA, 72 h; series mostly up to 28.7 µM
Procedure, shortened: as §1

CP217 = conditions: P. falciparum in erythrocytes, SYBR Green DNA, 72 h; series mostly up to 12.8 µM
Procedure, shortened: as §1

CP237 = conditions: P. falciparum in erythrocytes, SYBR Green DNA, 72 h; series mostly up to 12.8 µM
Procedure, shortened: as §1

CP250 = conditions: P. falciparum in erythrocytes, SYBR Green DNA, 72 h; series mostly up to 12.8 µM
Procedure, shortened: as §1

CP252 = conditions: P. falciparum in erythrocytes, SYBR Green DNA, 72 h; series mostly up to 12.8 µM
Procedure, shortened: as §1

CP260 = conditions: P. falciparum in erythrocytes, SYBR Green DNA, 72 h; series mostly up to 12.8 µM
Procedure, shortened: as §1

CP265 = conditions: P. falciparum in erythrocytes, SYBR Green DNA, 72 h; series mostly up to 12.8 µM
Procedure, shortened: as §1

CP269 = conditions: P. falciparum in erythrocytes, SYBR Green DNA, 72 h; series mostly up to 12.8 µM
Procedure, shortened: as §1

CP286 = conditions: P. falciparum in erythrocytes, SYBR Green DNA, 72 h; series mostly up to 12.8 µM
Procedure, shortened: as §1

CP329 = conditions: P. falciparum in erythrocytes, SYBR Green DNA, 72 h; series mostly up to 12.8 µM
Procedure, shortened: as §1

DIV30 = conditions: P. falciparum in erythrocytes, SYBR Green DNA, 72 h; series mostly up to 12.8 µM
Procedure, shortened: as §1

Dd2 = conditions: P. falciparum in erythrocytes, SYBR Green DNA, 72 h; series mostly up to 12.8 µM
Procedure, shortened: as §1

GB4 = conditions: P. falciparum in erythrocytes, SYBR Green DNA, 72 h; series mostly up to 12.8 µM
Procedure, shortened: as §1

N140 = conditions: P. falciparum in erythrocytes, SYBR Green DNA, 72 h; series mostly up to 12.8 µM
Procedure, shortened: as §1

P93_24 = conditions: P. falciparum in erythrocytes, SYBR Green DNA, 72 h; series mostly up to 12.8 µM
Procedure, shortened: as §1

PAD = conditions: P. falciparum in erythrocytes, SYBR Green DNA, 72 h; series mostly up to 12.8 µM
Procedure, shortened: as §1

TAB165 = conditions: P. falciparum in erythrocytes, SYBR Green DNA, 72 h; series mostly up to 12.8 µM
Procedure, shortened: as §1

Measured: Potency
Potency is read from the fitted curve at half-maximal effect.

Cc1cc(/C=C\c2ccc3cc(N(C)C)ccc3[n+]2C)c(C)n1-c1ccccc1
active: 3D7 891 nM | AA1029 1580 nM | C2A 2510 nM | CP215 3220 nM | CP217 3160 nM | CP237 562 nM | CP250 2820 nM | CP252 3550 nM | CP260 355 nM | CP265 2510 nM | CP269 2560 nM | CP286 355 nM | CP329 2030 nM | DIV30 2560 nM | Dd2 398 nM | GB4 3220 nM | N140 3980 nM | P93_24 708 nM | PAD 3160 nM | TAB165 794 nM
